Screens as filed in PubChem.
HIF-2a block: inhibitors of HIF-2a; 786-0 RCC cells HIF-2a reporter, luciferase luminescence, overnight; inhibition, % at 18.8 µM; hit rate 0.72% among 360,000; AID 624352;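 active = inhibition of the luminescence signal of 40% or more relative to plate controls, in a single-dose primary screen at 18.75 µM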
Shn3 3UTR inh: Schnurri-3 reporter inhibition in Clone20 osteoblasts. Clone20 osteoblast Shn3 3'UTR firefly luciferase, 24 h. inhibition, % at 12.5 µM. hit rate 0.52% among 360,000;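 active = mean inhibition of at least 75% with every replicate also reaching 75%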
KKLEB cytotox: counter-screen for CF NF-kB inhibitors: cytotoxicity | KKLEB CF airway cells viability, ATPlite luminescence, overnight; hits give low values; cells stimulated with P. aeruginosa culture filtrate | activity change (cytotoxicity), % at 5 µM | hit rate 0.36% among 360,000;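 active = corrected activity change at or below -50% at 5 µM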
MITF TRPM1 inh: MITF TRPM1 promoter inhibition in SK-MEL-5 cells | SK-MEL-5 TRPM1 promoter luciferase, 24 h | inhibition, % at 12.5 µM | hit rate 0.83% among 330,000;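 active = mean inhibition across replicates of 60% or more, whatever share of single replicates reaches that level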
CF NFkB inh: cystic fibrosis NF-kB activation inhibition; KKLEB NF-kB-GFP reporter, PAF-induced, GFP fluorescence overnight; AID 588850; inhibition, % at 5 µM; hit rate 0.86% among 360,000;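 active = at least 50% inhibition at 5 µM, scaled per plate between neutral and stimulator controls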;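 note: PAF is a Pseudomonas aeruginosa culture filtrate used as stimulus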
Peg3 promoter: Peg3 promoter activity inhibition; inhibition, % at 20 µM; HeLa PEG-Prom luciferase reporter, luminescence, overnight; AID 588405; hit rate 1.7% among 360,000;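 active = inhibition of at least 50% at 20 µM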
Numbers stand for hits; n = inactive; u = inconclusive; x = no result given. Most compounds without a hit are left out; they make up all but 2.7% or so of the library.

SMILES	HIF-2a block	Shn3 3UTR inh	KKLEB cytotox	MITF TRPM1 inh	CF NFkB inh	Peg3 promoter
CCN(CC)CCCNc1ccc2ncn3c4ccc(O)cc4c(=O)c1c23	n	n	n	n	n	n
Cc1c(C(=O)NCc2cccc(C(F)(F)F)c2)sc(=O)n1Cc1ccccc1F	n	n	n	x	n	n
O=C(NCc1ccncc1)C(=O)NCC1OCCN1S(=O)(=O)c1ccccc1 (stereo unspecified)	n	n	n	x	n	n
O=C(NC1CCCC1)C(C1CC1)n1c(-c2ccncc2)nc2ccccc21 (stereo unspecified)	n	x	x	x	x	x
COc1ccc(NC(=O)CSc2ncccc2C(=O)OC(C)C)cc1OC	n	87	n	n	n	n
O=C(Nc1ccncc1)C1CC(=O)N(Cc2ccccc2)C1 (stereo unspecified)	n	n	n	n	n	n
O=C(N/N=C\c1ccc(-c2ccccc2[N+](=O)[O-])o1)C1COc2ccccc2O1 (stereo unspecified)	n	n	n	n	n	n
CCCCN(C)CC(O)Cn1cc(/C=C/C(=O)c2cccs2)c2ccccc21 (stereo unspecified)	n	n	n	90	n	n
CC1(C(=O)NS(=O)(=O)c2ccc3c(c2)CCO3)CCN1C(=O)Cc1ccc(-c2ccccc2)cc1 (stereo unspecified)	n	n	n	x	n	n
CC(C)(C)c1nn(-c2ccccc2)c2[nH]c(=O)c(CNCc3ccc4c(c3)OCO4)cc12	n	n	n	66	n	n
CC1Cc2ccccc2N1S(=O)(=O)c1cccc(C(=O)N2CCCCC2)c1 (stereo unspecified)	n	n	n	n	n	n
CC(=O)[C@@]1(O)CC[C@H]2[C@@H]3C[C@H](C)C4=CC(=O)C=C[C@]4(C)[C@@]3(F)[C@@H](O)C[C@@]21C	n	n	n	n	72	n
Cc1cccnc1C1=NOC(Cc2ccccc2)C(=O)N1Cc1ccc2c(c1)OCO2 (stereo unspecified)	n	n	n	x	n	n
COc1ccc(/C=N/Nc2nc(Nc3ccccc3)nc(N3CCCC3)n2)cc1[N+](=O)[O-]	n	n	n	n	n	60
CCOC(=O)C1CCN(C(=O)C(C)N(c2ccc(Oc3ccccc3)cc2)S(C)(=O)=O)CC1 (stereo unspecified)	n	87.1	n	n	n	n
O=C(O)c1cccc(-c2noc(-c3cccc(Cl)c3)n2)c1	79	n	n	92	n	54
CC(C)NC(=O)OCc1c(COC(=O)NC(C)C)c([N+](=O)[O-])n2c1CCC2	n	n	n	x	n	n
Cc1ccc(-c2cc(C(F)F)n3ncc(C(=O)Nc4c(C)nn(Cc5c(Cl)cccc5Cl)c4C)c3n2)cc1	n	n	-65	n	77	n
O=C(NCc1ccccc1)c1cc(C2CCCN(S(=O)(=O)c3ccccc3)C2)on1 (stereo unspecified)	n	n	n	x	n	n
CCCCCCC[N+](CC)(CC)CCCCc1ccc(Cl)cc1	n	u	n	76	n	n
O=[N+]([O-])c1ccc2c(c1)nc1n2CCN(CC2CCCO2)C1 (stereo unspecified)	n	n	n	n	n	n
COc1ccc(-c2noc(CCC(=O)Nc3cccnc3)n2)cc1	n	n	n	n	n	n
CSCCC(C(=O)NC1CCCC1)n1c(C2CC2)nc2ccccc21 (stereo unspecified)	n	x	x	x	x	x
COc1cc(F)ccc1-c1csc(C(NC(C)=O)c2cccc(F)c2)n1 (stereo unspecified)	n	n	n	x	n	n
S=C(Nc1cccnc1)Nc1cccc2cnccc12	n	n	n	n	n	n
SMILES	HIF-2a block	Shn3 3UTR inh	KKLEB cytotox	MITF TRPM1 inh	CF NFkB inh	Peg3 promoter
C=CCCc1ccc(C#N)c(SCc2c(C(=O)OCC)c3cc(OC(C)=O)c(Br)cc3n2C)n1	n	89.4	n	n	n	n
O=C1C=C(Nc2ccc(O)cc2)C(=O)c2ccccc21	n	n	n	n	n	n
Oc1ccccc1O	n	n	n	n	n	n
COc1cc(C2C(C#N)=C(C)NC3=C2C(=O)c2ccccc23)cc(OC)c1OC (stereo unspecified)	n	n	n	77	n	n
CN1C(=O)c2cccc(NCCCCCCN3C(=O)c4ccccc4C3=O)c2C1=O	n	88	n	n	n	n
Oc1ccc(/C=N/Nc2nc(N3CCCC3)nc(N3CCCC3)n2)cc1O	n	93	n	n	n	n
Cc1ccc(-c2nn(-c3ccccc3)cc2CN(Cc2ccccc2)C(=O)c2ccco2)o1	n	n	n	n	n	65
CC(C)C[C@H](N)c1nnc(S(=O)(=O)Cc2cccc(F)c2)o1	n	n	n	n	n	67
CN1CCN(CC(O)COc2ccccc2)CC1 (stereo unspecified)	n	n	n	n	n	n
CCOc1ccc(C(CN2CCOCC2)C(C)=O)cc1OC (stereo unspecified)	n	n	n	x	n	58
O=C1Cc2ccccc2C(=O)N1	n	x	x	x	x	x
CCN1/C(=C/c2ccc3ccccc3[n+]2CC)C=Cc2ccccc21	66	91	n	102	n	87
O=C(NCCN1CCN(c2ccccc2)CC1)c1ccc2c(c1)[nH]c(=S)n1c3ccccc3nc21	n	n	n	n	n	50
C(=N\Nc1nncc2ccccc12)/c1ccccn1	n	n	n	n	66	n
COc1ccc(-c2csc(NC(=O)C3CCN(c4ncnc5sc(C)c(C)c45)CC3)n2)cc1OC	n	96	n	86	n	n
CC(C)(C)OC(=O)NCc1ccc(CNC(=O)c2nc[nH]c2C(=O)NCc2ccc(CNC(=O)OC(C)(C)C)cc2)cc1	n	87	n	n	n	n
CC1NC(=O)c2cc3ccccc3cc2-n2c1nc1cc(Cl)ccc1c2=O (stereo unspecified)	n	n	n	x	n	n
COc1ccc(C(C[N+](=O)[O-])C2(c3ccc(OC)c(OC)c3)C(=O)c3ccccc3C2=O)cc1 (stereo unspecified)	87	95	n	n	n	102
CC(=O)OC[C@@H]1CN(Cc2ccccc2)C[C@H](n2cnc3c(Nc4ccccc4)ncnc32)O1	n	n	n	x	n	n
CCN1C(=O)CC(C(C)C)N(C2CCCC2)c2nc(Nc3ccc(C(=O)NC4CCN(C)CC4)cc3OC)ncc21 (stereo unspecified)	n	n	n	83.8	n	66.2
O=C(N[C@H](CO)c1ccccc1)[C@H]1O[C@@H](n2ccc(=O)[nH]c2=O)[C@H](O)[C@@H]1O	n	n	n	x	n	n
COc1ccccc1NC(=O)C1CCN(S(=O)(=O)c2ccc3c(c2)NC(=O)C(C)S3)CC1 (stereo unspecified)	n	n	n	n	n	n
Cn1c(=O)c2c(SCC(=O)N3CCCc4ccccc43)nc(CC(C)(C)C)nc2n(C)c1=O	53.3	n	n	n	n	n
Cc1ccc(-c2nnn(CC(=O)Nc3ccc(S(=O)(=O)N4CCC(C)CC4)cc3)n2)cc1	n	n	n	n	n	63
O=S(=O)(Nc1cc(C(F)(F)F)ccc1N1CCOCC1)c1ccccc1	n	n	n	n	n	n
SMILES	HIF-2a block	Shn3 3UTR inh	KKLEB cytotox	MITF TRPM1 inh	CF NFkB inh	Peg3 promoter
Cc1cc(C)c2cc(C#N)c(NCCCNC(=O)c3cccnc3)nc2c1	n	n	n	x	n	n
O=C(NCC(c1ccco1)N1CCCC1)c1cc2cc(Cl)ccc2o1 (stereo unspecified)	n	n	n	n	n	n
CCN(CC)C(=O)c1cccc(-c2csc(C(O)c3ccc(F)c(F)c3)n2)c1 (stereo unspecified)	n	n	n	x	n	n
Cc1ccccc1NC(=O)CNC(=O)N1CC(=O)Nc2ccccc21	n	n	n	x	n	n
Cc1ccc(S(=O)(=O)N2C(c3ccccc3)CC(=O)C3CN(S(=O)(=O)c4ccc(Cl)cc4)C(c4ccccc4)CC32)cc1 (stereo unspecified)	n	x	x	x	x	x
COc1ccc2oc(=O)c(C(=O)Nc3ccccc3O)cc2c1	n	n	n	n	n	n
